± gives the standard deviation of the averaged measurements. The full data set covers some 5,400 targets. This sample favours those with the largest changes.
Compound: Nc1nc2c(ncn2[C@@H]2O[C@H](COP(=O)(O)OP(=O)(O)OP(=O)(O)O)[C@@H](O)[C@H]2O)c(=O)[nH]1 [guanosine triphosphate]
Experiment: NP40-soluble protein abundance relative to vehicle (solubility fold change) (ratio); higher = more soluble protein in presence of GTP
Method: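 Solubility proteome profiling in Jurkat crude lysate. Lysate was treated with Mg-GTP (0.1-10 mM) for 10 min at room temperature and 3 min at 37 °C, then solubilised with 0.8% NP40 and benzonase, followed by ultracentrifugation. Proteins were quantified by TMT10 LC-MS/MS; the value is the NP40-soluble abundance relative to the NP40-processed vehicle, from 3 independent experiments.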

Chain of UniProt Q99996 (Q99996 whole entry, one chain of several): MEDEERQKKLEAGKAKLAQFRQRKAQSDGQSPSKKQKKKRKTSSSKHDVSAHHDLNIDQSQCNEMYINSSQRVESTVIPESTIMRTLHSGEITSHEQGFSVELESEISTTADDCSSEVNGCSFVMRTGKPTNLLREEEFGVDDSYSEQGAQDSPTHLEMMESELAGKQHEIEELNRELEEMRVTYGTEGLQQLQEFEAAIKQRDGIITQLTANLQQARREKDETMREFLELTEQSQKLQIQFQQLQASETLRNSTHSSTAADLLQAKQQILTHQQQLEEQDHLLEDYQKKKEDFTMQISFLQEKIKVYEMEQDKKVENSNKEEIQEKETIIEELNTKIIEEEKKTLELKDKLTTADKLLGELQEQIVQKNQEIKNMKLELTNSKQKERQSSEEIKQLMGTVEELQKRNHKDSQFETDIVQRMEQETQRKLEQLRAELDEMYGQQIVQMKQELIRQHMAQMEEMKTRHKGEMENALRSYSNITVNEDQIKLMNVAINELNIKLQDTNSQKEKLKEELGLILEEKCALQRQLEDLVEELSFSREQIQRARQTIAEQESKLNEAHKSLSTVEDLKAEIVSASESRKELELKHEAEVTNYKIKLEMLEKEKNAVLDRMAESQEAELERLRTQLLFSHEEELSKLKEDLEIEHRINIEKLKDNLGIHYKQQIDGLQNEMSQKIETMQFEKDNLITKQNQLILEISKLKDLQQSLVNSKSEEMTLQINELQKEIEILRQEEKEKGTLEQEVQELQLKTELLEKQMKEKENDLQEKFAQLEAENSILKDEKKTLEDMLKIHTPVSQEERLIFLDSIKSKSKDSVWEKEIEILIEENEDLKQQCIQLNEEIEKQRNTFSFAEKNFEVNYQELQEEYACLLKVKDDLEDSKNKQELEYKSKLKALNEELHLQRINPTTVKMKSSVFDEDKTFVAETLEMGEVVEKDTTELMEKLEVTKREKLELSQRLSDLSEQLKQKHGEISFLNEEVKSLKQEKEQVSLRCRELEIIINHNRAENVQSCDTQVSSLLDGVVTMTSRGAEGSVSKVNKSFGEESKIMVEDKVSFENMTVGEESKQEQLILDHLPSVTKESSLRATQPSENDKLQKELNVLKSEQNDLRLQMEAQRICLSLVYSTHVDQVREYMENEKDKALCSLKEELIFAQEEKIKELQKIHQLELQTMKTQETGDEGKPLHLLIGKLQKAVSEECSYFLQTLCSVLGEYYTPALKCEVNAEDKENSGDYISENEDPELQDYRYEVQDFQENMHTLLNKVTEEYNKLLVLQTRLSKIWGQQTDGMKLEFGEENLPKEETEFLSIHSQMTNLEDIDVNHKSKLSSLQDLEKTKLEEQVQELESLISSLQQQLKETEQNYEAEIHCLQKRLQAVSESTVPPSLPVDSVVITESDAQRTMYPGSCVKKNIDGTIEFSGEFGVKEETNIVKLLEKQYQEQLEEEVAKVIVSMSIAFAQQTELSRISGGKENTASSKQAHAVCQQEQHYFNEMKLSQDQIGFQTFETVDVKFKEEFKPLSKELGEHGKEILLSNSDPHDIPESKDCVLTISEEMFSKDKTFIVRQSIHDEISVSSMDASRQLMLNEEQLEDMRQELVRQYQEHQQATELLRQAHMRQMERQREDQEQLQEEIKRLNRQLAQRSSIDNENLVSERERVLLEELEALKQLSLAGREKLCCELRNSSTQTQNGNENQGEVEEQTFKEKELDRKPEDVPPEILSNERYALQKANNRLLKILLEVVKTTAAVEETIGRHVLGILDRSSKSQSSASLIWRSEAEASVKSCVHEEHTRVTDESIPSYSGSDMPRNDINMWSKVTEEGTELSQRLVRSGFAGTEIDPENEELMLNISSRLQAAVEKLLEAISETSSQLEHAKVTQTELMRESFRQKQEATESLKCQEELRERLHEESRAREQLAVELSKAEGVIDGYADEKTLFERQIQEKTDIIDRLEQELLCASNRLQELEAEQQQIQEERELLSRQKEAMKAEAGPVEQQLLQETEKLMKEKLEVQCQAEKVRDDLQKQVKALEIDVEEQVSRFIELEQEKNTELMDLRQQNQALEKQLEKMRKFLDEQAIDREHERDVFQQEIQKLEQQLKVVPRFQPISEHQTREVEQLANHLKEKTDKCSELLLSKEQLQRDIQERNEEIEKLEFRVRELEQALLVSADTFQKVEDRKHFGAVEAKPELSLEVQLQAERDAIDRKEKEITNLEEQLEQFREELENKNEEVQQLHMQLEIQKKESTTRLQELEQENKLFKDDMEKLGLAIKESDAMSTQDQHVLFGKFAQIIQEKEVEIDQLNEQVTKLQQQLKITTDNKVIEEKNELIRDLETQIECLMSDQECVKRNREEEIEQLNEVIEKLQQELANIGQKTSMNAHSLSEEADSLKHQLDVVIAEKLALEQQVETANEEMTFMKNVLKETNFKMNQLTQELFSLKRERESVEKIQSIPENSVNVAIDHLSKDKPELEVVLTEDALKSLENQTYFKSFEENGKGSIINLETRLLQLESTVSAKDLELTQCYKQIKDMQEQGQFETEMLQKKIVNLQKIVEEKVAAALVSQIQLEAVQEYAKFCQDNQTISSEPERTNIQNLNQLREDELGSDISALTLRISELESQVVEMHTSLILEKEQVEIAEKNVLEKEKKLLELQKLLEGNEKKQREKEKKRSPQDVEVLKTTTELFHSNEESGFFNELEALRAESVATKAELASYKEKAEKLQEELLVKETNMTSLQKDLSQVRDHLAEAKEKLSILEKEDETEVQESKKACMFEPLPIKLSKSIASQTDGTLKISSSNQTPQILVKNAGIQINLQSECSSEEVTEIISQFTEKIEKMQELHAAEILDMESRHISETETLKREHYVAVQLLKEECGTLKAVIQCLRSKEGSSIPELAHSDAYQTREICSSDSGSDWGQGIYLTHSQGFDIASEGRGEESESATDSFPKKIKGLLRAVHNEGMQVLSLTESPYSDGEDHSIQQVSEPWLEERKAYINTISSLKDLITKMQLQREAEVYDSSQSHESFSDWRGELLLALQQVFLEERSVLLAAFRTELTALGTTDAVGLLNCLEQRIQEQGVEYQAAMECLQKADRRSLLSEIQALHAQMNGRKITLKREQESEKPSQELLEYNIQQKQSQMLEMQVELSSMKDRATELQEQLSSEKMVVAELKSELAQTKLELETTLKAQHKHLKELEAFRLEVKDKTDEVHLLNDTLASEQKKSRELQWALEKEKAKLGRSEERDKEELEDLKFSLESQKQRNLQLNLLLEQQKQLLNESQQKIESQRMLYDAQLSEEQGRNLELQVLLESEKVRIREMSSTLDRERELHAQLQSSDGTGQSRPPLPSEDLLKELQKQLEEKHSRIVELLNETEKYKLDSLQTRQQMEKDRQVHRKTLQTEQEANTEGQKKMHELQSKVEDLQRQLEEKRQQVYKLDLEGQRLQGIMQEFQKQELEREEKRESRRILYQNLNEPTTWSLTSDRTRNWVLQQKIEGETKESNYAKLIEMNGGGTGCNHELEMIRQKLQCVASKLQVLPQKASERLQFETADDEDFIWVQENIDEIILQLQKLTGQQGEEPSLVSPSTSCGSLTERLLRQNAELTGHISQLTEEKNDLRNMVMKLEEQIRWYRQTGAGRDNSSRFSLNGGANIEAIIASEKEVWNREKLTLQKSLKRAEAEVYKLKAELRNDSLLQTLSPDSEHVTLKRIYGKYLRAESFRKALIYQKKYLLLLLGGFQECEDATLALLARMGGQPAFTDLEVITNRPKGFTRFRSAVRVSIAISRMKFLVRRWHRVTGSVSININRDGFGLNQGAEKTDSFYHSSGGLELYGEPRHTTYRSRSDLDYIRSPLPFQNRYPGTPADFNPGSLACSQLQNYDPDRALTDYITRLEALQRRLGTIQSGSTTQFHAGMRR
Chain of UniProt Q15005 (Q15005 whole entry, one chain of several): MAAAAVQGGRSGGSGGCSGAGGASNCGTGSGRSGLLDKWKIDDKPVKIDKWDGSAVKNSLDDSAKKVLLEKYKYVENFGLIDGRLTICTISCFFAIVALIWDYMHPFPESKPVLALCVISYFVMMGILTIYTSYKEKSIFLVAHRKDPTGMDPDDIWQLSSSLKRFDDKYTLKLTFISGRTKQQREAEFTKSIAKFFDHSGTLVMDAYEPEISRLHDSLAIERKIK
Chain of UniProt Q16629 (Q16629 whole entry, one chain of several): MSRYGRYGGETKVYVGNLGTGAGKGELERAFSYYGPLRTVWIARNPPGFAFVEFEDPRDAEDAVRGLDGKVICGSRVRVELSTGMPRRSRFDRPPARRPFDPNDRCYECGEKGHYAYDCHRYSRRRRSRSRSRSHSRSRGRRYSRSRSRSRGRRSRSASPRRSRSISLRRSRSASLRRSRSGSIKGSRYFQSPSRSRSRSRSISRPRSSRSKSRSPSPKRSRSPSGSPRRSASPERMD

Question: For “A0A0A0MRF6|Q99996|Q99996-2|Q99996-3|Q99996-5|Q99996-6 (UniProt Q99996)”, which NP40-soluble protein abundance (concentration: 0.1mM) is on record?
Answer: Its NP40-soluble protein abundance is 1.03 ± 0.014.

Question: What about the NP40-soluble protein abundance (concentration: 0.5mM) of the same target?
Answer: Its NP40-soluble protein abundance is 1.05 ± 0.017.

Question: What about the NP40-soluble protein abundance (concentration: 1mM) of the same target?
Answer: The NP40-soluble protein abundance was 1.08 ± 0.049.

Question: And the NP40-soluble protein abundance (concentration: 2mM)?
Answer: The NP40-soluble protein abundance was 1.1 ± 0.056.

Question: And the NP40-soluble protein abundance (concentration: 4mM)?
Answer: The NP40-soluble protein abundance was 1.15 ± 0.09.

Question: What about the NP40-soluble protein abundance (concentration: 6mM) of the same target?
Answer: Its NP40-soluble protein abundance is 1.14 ± 0.095.

Question: What about the NP40-soluble protein abundance (concentration: 8mM) of the same target?
Answer: The NP40-soluble protein abundance was 1.18 ± 0.14.

Question: And the NP40-soluble protein abundance (concentration: 10mM)?
Answer: The NP40-soluble protein abundance was 1.12 ± 0.13.

Question: What does the source list for “A0A0B4J1Z1|C9JAB2|Q16629|Q16629-2|Q16629-3|Q16629-4 (UniProt Q16629)”?
Answer: NP40-soluble protein abundance (concentration: 0.1mM): 1.089 ± 0.0095; NP40-soluble protein abundance (concentration: 0.5mM): 1.36 ± 0.1; NP40-soluble protein abundance (concentration: 1mM): 1.57 ± 0.23; NP40-soluble protein abundance (concentration: 2mM): 1.58 ± 0.16; NP40-soluble protein abundance (concentration: 4mM): 1.44 ± 0.33; NP40-soluble protein abundance (concentration: 6mM): 1.55 ± 0.35; NP40-soluble protein abundance (concentration: 8mM): 1.74 ± 0.47; NP40-soluble protein abundance (concentration: 10mM): 1.75 ± 0.52

Question: Which results are given for “A0A087WUC6|E9PI68|Q15005|E9PL01 (UniProt Q15005)”?
Answer: NP40-soluble protein abundance (concentration: 0.1mM): 0.955 ± 0.026; NP40-soluble protein abundance (concentration: 0.5mM): 0.955 ± 0.018; NP40-soluble protein abundance (concentration: 1mM): 0.899 ± 0.025; NP40-soluble protein abundance (concentration: 2mM): 0.882 ± 0.05; NP40-soluble protein abundance (concentration: 4mM): 0.858 ± 0.041; NP40-soluble protein abundance (concentration: 6mM): 0.881 ± 0.045; NP40-soluble protein abundance (concentration: 8mM): 0.859 ± 0.055; NP40-soluble protein abundance (concentration: 10mM): 0.843 ± 0.061

Question: What does the source list for E9PRF4|Q15047|Q15047-3 (UniProt Q15047)?
Answer: NP40-soluble protein abundance (concentration: 0.1mM): 0.977 ± 0.12; NP40-soluble protein abundance (concentration: 0.5mM): 0.93 ± 0.12; NP40-soluble protein abundance (concentration: 1mM): 0.904 ± 0.055; NP40-soluble protein abundance (concentration: 2mM): 0.909 ± 0.039; NP40-soluble protein abundance (concentration: 4mM): 0.873 ± 0.04; NP40-soluble protein abundance (concentration: 6mM): 0.881 ± 0.035; NP40-soluble protein abundance (concentration: 8mM): 0.904 ± 0.051; NP40-soluble protein abundance (concentration: 10mM): 0.862 ± 0.017

Question: “H0UI80|Q8IXH7|Q8IXH7-4|X6RLT1 (UniProt X6RLT1+Q8IXH7+H0UI80)” was tested. Which NP40-soluble protein abundance (concentration: 0.1mM) did it give?
Answer: Its NP40-soluble protein abundance is 1.01 ± 0.017.

Question: And the NP40-soluble protein abundance (concentration: 0.5mM)?
Answer: The NP40-soluble protein abundance was 0.973 ± 0.038.

Question: What about the NP40-soluble protein abundance (concentration: 1mM) of the same target?
Answer: Its NP40-soluble protein abundance is 0.965 ± 0.024.

Question: What about the NP40-soluble protein abundance (concentration: 2mM) of the same target?
Answer: The NP40-soluble protein abundance was 0.968 ± 0.012.

Question: What about the NP40-soluble protein abundance (concentration: 4mM) of the same target?
Answer: Its NP40-soluble protein abundance is 0.981 ± 0.011.

Question: What about the NP40-soluble protein abundance (concentration: 6mM) of the same target?
Answer: Its NP40-soluble protein abundance is 0.978 ± 0.01.

Question: What about the NP40-soluble protein abundance (concentration: 8mM) of the same target?
Answer: Its NP40-soluble protein abundance is 0.97 ± 0.039.

Question: What about the NP40-soluble protein abundance (concentration: 10mM) of the same target?
Answer: The NP40-soluble protein abundance was 0.95 ± 0.0096.

— the supplement of paper PMC6411743
